A number with no mark means an inactive call.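 The calls were made as follows, unless noted: active = viability at or below 10% of carrier control in both of two separate runs; inconclusive = viability at or below 10% in only one of the two runs; inactive = the rest.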

A word on the viability: it is a read-out of living cells in per cent, often relative to untreated cells.

The target of the first assay is Receptor tyrosine-protein kinase erbB-2 (Homo sapiens) (UniProt P04626). In words: reducers of endogenous Her2 protein level, primary screen, SKBR3 breast tumor cells, AlphaScreen, ATP viability (AID 461;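 active = Her2 level under about 52% in both replicate screens, with viability over 70% of control, limit read from the data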;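 also: lower value means less Her2 protein in the cells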). To be noted: 18-24 h, at 10 µM, active compounds read low. (In general: In Alpha technology, singlet oxygen from a donor bead excites a nearby acceptor bead.)
Chain of Receptor tyrosine-protein kinase erbB-2 (Homo sapiens) (P04626 whole entry, looked up): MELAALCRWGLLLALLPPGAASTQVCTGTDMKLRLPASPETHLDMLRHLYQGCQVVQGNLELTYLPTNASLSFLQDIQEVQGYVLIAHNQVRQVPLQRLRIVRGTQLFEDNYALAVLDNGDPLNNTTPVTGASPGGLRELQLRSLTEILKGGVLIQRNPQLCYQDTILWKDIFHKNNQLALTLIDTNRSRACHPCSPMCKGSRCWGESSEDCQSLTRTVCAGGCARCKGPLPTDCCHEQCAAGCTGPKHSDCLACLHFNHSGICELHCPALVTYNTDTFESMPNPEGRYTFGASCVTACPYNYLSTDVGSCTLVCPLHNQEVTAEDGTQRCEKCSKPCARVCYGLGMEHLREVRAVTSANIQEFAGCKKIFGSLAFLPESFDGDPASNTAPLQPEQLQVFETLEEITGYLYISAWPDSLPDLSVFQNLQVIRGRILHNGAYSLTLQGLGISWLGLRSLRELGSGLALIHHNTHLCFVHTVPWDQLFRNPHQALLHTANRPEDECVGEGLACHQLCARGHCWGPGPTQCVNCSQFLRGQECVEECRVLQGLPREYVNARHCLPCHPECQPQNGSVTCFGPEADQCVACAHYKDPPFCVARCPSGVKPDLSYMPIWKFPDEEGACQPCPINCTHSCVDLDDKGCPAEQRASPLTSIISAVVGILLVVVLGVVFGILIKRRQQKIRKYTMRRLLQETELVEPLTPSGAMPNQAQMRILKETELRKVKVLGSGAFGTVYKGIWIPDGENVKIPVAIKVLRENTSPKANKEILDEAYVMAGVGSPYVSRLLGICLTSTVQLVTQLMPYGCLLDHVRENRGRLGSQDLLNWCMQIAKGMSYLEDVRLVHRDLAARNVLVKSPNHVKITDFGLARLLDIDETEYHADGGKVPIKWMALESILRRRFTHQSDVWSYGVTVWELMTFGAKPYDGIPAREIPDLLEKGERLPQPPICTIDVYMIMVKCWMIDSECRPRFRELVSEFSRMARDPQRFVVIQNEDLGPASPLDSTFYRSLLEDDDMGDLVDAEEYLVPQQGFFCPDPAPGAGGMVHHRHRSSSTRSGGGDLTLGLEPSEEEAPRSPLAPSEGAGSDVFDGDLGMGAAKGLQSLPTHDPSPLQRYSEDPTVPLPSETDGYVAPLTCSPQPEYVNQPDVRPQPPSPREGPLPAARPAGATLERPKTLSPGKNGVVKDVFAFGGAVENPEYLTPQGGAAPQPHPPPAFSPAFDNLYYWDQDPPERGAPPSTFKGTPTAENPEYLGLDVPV
Consider `Cc1noc(C)c1S(=O)(=O)N1CCN(Cc2ccc3c(c2)OCO3)CC1`, for which the Her2 level is 105%. On the same count and under the same terms, the figure for `Cn1c(C(=O)NCCCN2CCCCCC2)cc2c(=O)n(C)c3ccccc3c21` is 92.5%; for `CS(=O)(=O)N(Cc1ccco1)CC(O)Cn1c2ccccc2c2ccccc21` (centres undefined) it is 71.5%; for `CC(=O)Nc1ccc(S(=O)(=O)Nc2nc3c(s2)CCCC3)cc1` it is 103%. `CCOC(=O)C(CC)Sc1ncnc2nc[nH]c12` (centres undefined): the Her2 level is 106%. `COc1cc2c(cc1OC)-c1nnc(C)n1C1(CCCC1)C2`: the Her2 level is 105%. On the same count and under the same terms, the figure for `Nc1nc2n(n1)C(c1cccc(Br)c1)CC(c1ccccc1)N2` (centres undefined) is 103%.

Test system in the next assay: not listed separately
In words: SK-BR-3 cell growth inhibitors, pilot screen, 24 h, human (AID 572).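 Also: compound exposure lasted between 18 and 24 h rather than exactly 24 h; 100% = carrier-treated control wells.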 To be noted: SK-BR-3 viability, CellTiter-Glo luminescence, at 10 µM, active compounds read low. On the technique in general: ATP-based viability assays read luminescence as a measure of living cells.
With `COc1ccc(C(=O)NCc2nnc(SC)n2C2CCCCC2)cc1`, the viability was 104%. Take `Oc1ccc(Cl)cc1-c1cc(-c2ccccc2)n[nH]1`: the viability is 55.5%. Still for that read-out and setting: the figure for `O=C(CCCn1c(=O)c2sccc2n(Cc2cc(=O)n3ccccc3n2)c1=O)NCc1ccco1` is 82.5%. The same measure, in the same setting: the same measure for `COC(=O)c1cn(NC(=O)C2CCCO2)c(=O)c2ccccc12` (centres undefined): 109%. Still for that read-out and setting: the figure for `CCN(CC)CCCNC(=O)c1cn(C)c2ccc(S(=O)(=O)N(C)C)cc2c1=O` is 98.5%. Regarding `Cc1nnc(SCCn2c(N3CCC(Cc4ccccc4)CC3)nc3c2c(=O)[nH]c(=O)n3C)s1`, the viability is 82.5%. On to `O=C(C(Cc1ccccc1)n1cccc1)N1CCCCCC1` (centres undefined), for which the viability is 99%. The same measure, in the same setting: the same measure for `O=C(Cn1nc(Cc2ccncc2)c2ccccc2c1=O)N1CCN(C(=O)c2ccco2)CC1`: 98.5%.

For `COc1ccc(-c2nc(CS(=O)CC(=O)NCc3ccccn3)c(C)o2)cc1` (centres undefined), the viability was 103%.

With `CCn1c(SCC(=O)Nc2ccc(Cl)cc2)nnc1C1CC1`, the viability was 92.5%. On the same count and under the same terms, the figure for `CCOC(=O)CN(C(=O)c1ccccc1)c1ccccc1C` is 93%. As to `COC(=O)Cc1cc(=O)[nH]c(Nc2nc3ccccc3o2)n1`, the viability is 104%.

In the case of `COc1ccc(C2CC(c3cccc(C)c3)n3ncnc3N2)cc1` (centres undefined), the viability was 87.5%. Same read-out and setting: the figure for `CC1CCCCN1CCNC(=O)C1CCN(S(=O)(=O)c2cccc3cccnc23)CC1` (centres undefined) is 97%. For `CCCCSc1nc(CCC)cc(=O)[nH]1`, the viability is 86.5%.

For `CC1(C)CC(=O)C2=C(C1)NC(=O)CC2c1ccc(N(CCC#N)CCC#N)cc1` (centres undefined), the viability is 101%. Same read-out and setting: the same measure for `Cc1cccc(OCC(=O)N2CCN(C(=O)Cc3ccccc3)CC2)c1`: 102%; for `O=C1CC(c2cccnc2)c2cc3c(cc2N1)OCO3` (centres undefined): 99.5%. Still for that read-out and setting: the figure for `CCc1nn(CC(=O)NCCCN2CCc3ccccc3C2)c(=O)c2cc3sccc3n12` is 86%; for `Cc1ccc(-c2nc3cc(NC(=O)C(C)C)ccc3o2)cc1` it is 87%. The same measure, in the same setting: the figure for `CC(CC(=O)NC1CCSC1=O)c1ccccc1` (centres undefined) is 97%. Turning to `COc1ccc(C2CC(c3ccc(OC)cc3)n3nc(N)nc3N2)cc1` (centres undefined), the viability was 97.5%. Still for that read-out and setting: the figure for `COC(=O)COc1cccc(NC(=O)COc2ccccc2)c1` is 99.5%. On the same count and under the same terms, the same measure for `COc1ccc(OCCSc2nc3ccccc3n2CC(=O)O)cc1`: 92.5%. Same read-out and setting: the same measure for `Cc1cccnc1-n1c(CCN2C(=O)c3ccccc3C2=O)nc2ccccc2c1=O`: 89.5%; for `CC(=O)N(c1ccc(Br)cc1)C1C=CS(=O)(=O)C1` (centres undefined): 100%. Turning to `Cc1ccccc1Cn1cc(/C=N/n2cnnc2)c2ccccc21`, the viability is 100%. Same read-out and setting: the figure for `CCOC(=O)N1CCN(c2cc(=O)n(-c3ccccc3Cl)c(=O)[nH]2)CC1` is 98.5%; for `CCCCN(C)Cc1c(O)ccc2c(-c3ccccc3)cc(=O)oc12` it is 89%; for `CCCCn1c(CN2CCN(c3ccc(F)cc3)CC2)nc2c1c(=O)n(C)c(=O)n2C` it is 98%.

Turning to `CCn1c(SCC(=O)Nc2cccc(C)c2)nc2c(c1=O)SC(C)C2` (centres undefined), the viability was 90%.

`COc1cccc(C2CC(c3ccc(C)cc3)n3nc(N)nc3N2)c1` (centres undefined): the viability was 104%. The same measure, in the same setting: the figure for `Cc1cc(C)cc(N(CC(=O)Nc2cccc(C)n2)S(=O)(=O)c2c(C)noc2C)c1` is 88.5%. Still for that read-out and setting: the same measure for `Cc1noc(C)c1S(=O)(=O)N1CCN(Cc2ccc3c(c2)OCO3)CC1`: 82.5%; for `Cn1c(C(=O)NCCCN2CCCCCC2)cc2c(=O)n(C)c3ccccc3c21`: 80%. Same read-out and setting: the same measure for `CS(=O)(=O)N(Cc1ccco1)CC(O)Cn1c2ccccc2c2ccccc21` (centres undefined): 93.5%. Turning to `CC(=O)Nc1ccc(S(=O)(=O)Nc2nc3c(s2)CCCC3)cc1`, the viability was 106%.

The record behind these values is PubChem BioAssay.
